# Test results taken from paper PMC5540273 (PLoS ONE, 2017).
# Tests used:
# Conditions in all cases: concentration: 1 μM,replicates: in singlicate; n = 1
# CLK2 = tested on: CLK2
# CLK3 = tested on: CLK3
# CLK4 = tested on: CLK4
# CSF1R-autoinhibited = tested on: CSF1R-autoinhibited
# CSF1R = tested on: CSF1R
# CSK = tested on: CSK
# CSNK1A1L = tested on: CSNK1A1L
# CSNK1A1 = tested on: CSNK1A1
# CSNK1D = tested on: CSNK1D
# CSNK1E = tested on: CSNK1E
# CSNK1G1 = tested on: CSNK1G1
# CSNK1G2 = tested on: CSNK1G2
# CSNK1G3 = tested on: CSNK1G3
# CSNK2A1 = tested on: CSNK2A1
# CSNK2A2 = tested on: CSNK2A2
# CTK = tested on: T1, CTK
# T1 construct: gene MATK
# DAPK1 = tested on: DAPK1
# DAPK2 = tested on: DAPK2
# DAPK3 = tested on: DAPK3
# DCAMKL1 = tested on: T2, DCAMKL1
# T2 construct: gene DCLK1
# 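Also: KINOMEscan kinase panel screen.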
Compound,%Inh (CLK2) [%],%Inh (CLK3) [%],%Inh (CLK4) [%],%Inh (CSF1R-autoinhibited) [%],%Inh (CSF1R) [%],%Inh (CSK) [%],%Inh (CSNK1A1L) [%],%Inh (CSNK1A1) [%],%Inh (CSNK1D) [%],%Inh (CSNK1E) [%],%Inh (CSNK1G1) [%],%Inh (CSNK1G2) [%],%Inh (CSNK1G3) [%],%Inh (CSNK2A1) [%],%Inh (CSNK2A2) [%],%Inh (CTK) [%],%Inh (DAPK1) [%],%Inh (DAPK2) [%],%Inh (DAPK3) [%],%Inh (DCAMKL1) [%]
CS(=O)c1ccc(-c2coc3ccc(-c4n[nH]c(=O)o4)cc23)cc1 (stereo not drawn),25,3,33,10,4,0,7,7,0,0,0,20,5,100,99.8,0,52,67,59,3
Cn1ccc2ncnc(Oc3ccc(NC(=O)Nc4cc(C(C)(C)C)on4)c(Cl)c3)c21,95.1,0,10,43,100,0,15,6,6,0,17,15,0,21,30,48,0,0,0,25
CCOC(=O)N1CCC(n2cnc(-c3ccc(F)cc3)c2-c2ccnc(N)n2)CC1 [SB-219952],0,2,2,22,70,11,74,97.8,94.8,99.7,4,12,0,19,9,0,25,0,0,22
Cn1ccc2ncnc(Oc3ccc(NC(=O)Nc4cnn(C(C)(C)C)c4)c(Cl)c3)c21,12,5,9,28,99.9,0,0,0,0,2,0,32,0,0,38,20,8,0,0,10
CC(=O)Nc1nc2cnc(Nc3cc(NC(=O)c4cccc(CC(C)(C)C#N)c4)ccc3C)nc2s1,0,0,7,28,99.7,7,11,31,6,0,14,1,0,21,21,0,0,0,4,26
Cl.Cl.NC[C@H](CC1CCCCC1)NC(=O)c1ccc(-c2ccnc3[nH]ccc23)s1 [GSK1581428],82,63,90,0,85,0,69,77,80,82,29,72,64,8,0,9,49,12,32,0
COc1cc(Nc2nccc(N3CCC(NC(=O)c4cccc(C#N)c4)C3)n2)cc(OC)c1OC (stereo not drawn) [GSK1379751],0,0,0,14,28,0,0,0,0,8,0,0,7,0,0,0,0,0,6,5
Cn1cc(-c2cccc3c(N)c(C(N)=O)nnc23)cn1,78,20,75,0,0,19,21,72,32,25,13,7,10,26,33,32,3,16,5,7
Cn1ccc2ncnc(Oc3ccc(NC(=O)Nc4cccc(C(F)(F)F)c4)c(F)c3)c21,9,4,0,0,99.9,0,0,39,22,13,9,20,0,0,0,0,1,0,13,12
NC(=O)Nc1sc(-c2ccc(F)cc2)cc1C(N)=O [GW789449],0,15,0,39,77,6,5,35,55,40,0,0,0,49,81,22,32,0,38,0
O=C(Nc1cccc(C(F)(F)F)c1)c1cccc(Oc2ccc3nccn3n2)c1,0,0,4,16,100,0,0,0,11,0,1,10,1,0,0,69,0,0,0,0
CCN1CCN(CCCC(=O)Nc2n[nH]c3nc(-c4ccc(O)cc4)c(Br)cc23)CC1 [SB-731579],8,66,45,0,0,0,0,5,0,0,0,0,0,0,0,34,41,31,61,0
C[C@@H]1CNc2c(sc3ccc4nc(-c5ccncc5)ccc4c23)C(=O)N1,94,32,81,3,8,19,66,95,34,29,16,15,21,38,0,0,30,24,13,4
c1ccc(Oc2ccc(Nc3ccnc4ccc(-c5ccccn5)cc34)cc2)cc1 [GW407034],0,19,0,0,9,6,13,0,14,36,11,0,10,0,14,0,0,0,5,9
Cc1nnc(-c2ccc3occ(-c4ccc(S(C)=O)cc4)c3n2)o1 (stereo not drawn),19,0,0,0,1,0,6,0,0,0,17,0,0,0,0,0,0,0,0,0
COC(=O)Nc1nc2cc(Oc3ccc(NC(=O)Nc4cc(C(F)(F)F)ccc4Cl)cc3)ccc2[nH]1.Cl [GW697465],0,13,43,47,99.6,0,9,0,69,39,0,0,8,0,0,0,2,0,0,0
FC(F)(F)c1cc(Br)cc(Nc2nccc(-c3cnn4ncccc34)n2)c1 [GW810578],95.6,79,85,0,61,17,68,58,91.9,75,13,31,0,0,32,0,2,1,18,19
CC(=O)Nc1ccc(-c2cc3ncnc(SCC(=O)O)c3s2)cc1,53,9,32,41,48,12,5,33,4,0,15,0,8,75,68,14,23,8,9,0
O=C1NCCc2[nH]c(-c3ccncc3)cc21,94.8,32,94.6,0,5,10,73,95.7,96.6,98.1,51,93.7,83,64,59,24,77,66,81,16
Cc1ccc(Nc2ccnc(Nc3ccc4c(c3)CS(=O)(=O)C4)n2)cc1O.Cl [GW579362],16,82,81,76,97.5,48,8,0,3,21,10,0,19,63,84,25,63,38,70,25
O=C(Nc1n[nH]c2cc(-c3ccco3)ccc12)C1CC1 [SB-737447],22,19,0,0,0,10,0,18,0,0,0,0,15,31,68,34,0,7,10,7
